Reference: article PMC5540273 (PLoS ONE, 2017)

These molecules were tested on WNK1. Conditions: concentration: 1 μM, replicates: in singlicate; n = 1.
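Further: KINOMEscan kinase panel screen.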

Row | Structure (SMILES) | %Inh [%]
1 | Cn1cc(-c2ccc3c(c2)CCN3C(=O)Cc2cccc(Cl)c2)c2c(N)ncnc21 [GSK2606590] | 13
2 | COC(=O)Nc1nc2ccc(Oc3ccc(NC(=O)Nc4cc(C(F)(F)F)ccc4F)cc3)cc2n1C.Cl [GW692089] | 0
3 | O=C(O)C(F)(F)F.O=C(O)C(F)(F)F.O=c1[nH]ccc2nc(N[C@@H]3CCCNC3)nc(Nc3ccc(S(=O)(=O)N4CCOCC4)cc3)c12 [GSK2177277] | 0
4 | CCn1c(-c2nonc2N)nc2c(C#CC(C)(C)O)ncc(OCCCCN)c21.O=C(O)C(F)(F)F.O=C(O)C(F)(F)F [GSK507274] | 19

What follows are molecules tested on WNK2. Conditions: concentration: 1 μM, replicates: in singlicate; n = 1.

Row | Structure (SMILES) | %Inh [%]
5 | CN1CCN(Cc2cccc(-c3ccc4c(Nc5ccc(Oc6ccccc6)cc5)ccnc4c3)c2)CC1 [GW578342] | 15
6 | O=C(Nc1ccccc1F)NC1CCN(c2ccnc(Nc3ccc(F)cc3)n2)CC1 [GSK1379800] | 6
7 | Cl.c1ccc(-c2ccc3c(Nc4ccc5[nH]ncc5c4)ccnc3c2)nc1 [GW440137] | 14
8 | CCn1c(-c2nonc2N)nc2c(C#CC(C)(C)O)nc(OC[C@H](N)c3ccccc3)cc21 [GSK943949] | 0
9 | O=C(Nc1cccc(-c2nn3ccccc3c2-c2ccnc(Nc3cccc(C(F)(F)F)c3)n2)c1)c1c(F)cccc1F [GSK292658] | 15
10 | Cn1cc(-c2ccc3c(c2)CCN3C(=O)Cc2cccc(F)c2)c2c(N)ncnc21 [GSK2603358] | 0
11 | COc1cc(Nc2nccc(N3CCC(NC(=O)c4cc5ccccc5s4)C3)n2)cc(OC)c1OC (centres unmarked) [GSK1379760] | 0
12 | COCCOCCOc1cc2ncc3c4ccc(C#N)cc4[nH]c3c2cc1OC | 0
13 | Cl.Cl.NCC(NC(=O)c1cc(-c2ccccc2)c(-c2ccnc3[nH]ccc23)s1)c1ccccc1 (centres unmarked) [GSK1321561] | 100
14 | COc1cc(Nc2nccc(-c3c(-c4cccc(NC(=O)c5c(F)cccc5F)c4)nn4ncccc34)n2)cc(OC)c1OC [GSK327238] | 0
15 | CN(C)S(=O)(=O)c1cc(-c2ccc3nccc(-c4cccc(S(N)(=O)=O)c4)c3c2)cnc1N [GSK1669921] | 0
16 | Cl.Cl.NCC(NCc1ccc(-c2ccnc3[nH]ccc23)s1)c1ccccc1 (centres unmarked) [GSK1321565] | 11
17 | Cc1ccc(S(=O)(=O)Nc2ccc(Nc3nccc(Nc4cccc5[nH]ncc45)n3)cc2)cc1 [GSK581271] | 0
18 | CC(=O)Nc1nc2cnc(Nc3cc(NC(=O)c4cccc(C5(C#N)CC5)c4Cl)ccc3C)nc2s1 | 0
19 | CNC(=O)c1ccccc1Nc1nc(Nc2ccc(N3CCOCC3)cc2)ncc1Cl.Cl [GSK1576028] | 5
20 | Cc1ccc(C(=O)N2CC[C@@H](O)C2)cc1-n1c(C)cc(OCc2ccc(F)cc2F)c(Br)c1=O | 0
21 | COc1ccc(Nc2nccc(N3CCC(NC(=O)Nc4cccc(OC)c4)C3)n2)cc1 (centres unmarked) [GSK1379742] | 18
22 | Cl.Cl.NCC(C(=O)Nc1cc(Br)c(-c2ccnc3[nH]ccc23)s1)c1ccccc1 (centres unmarked) [GSK1269851] | 100
23 | Oc1cc(Nc2ccnc3cc(I)ccc23)ccc1F [GW552771] | 4
24 | COc1ccc(Nc2nccc(NCCNC(=O)c3cc4ccccc4s3)n2)cc1 [GSK1379896] | 55
25 | CCS(=O)(=O)c1ccc(OC)c(Nc2nccc(-c3c(-c4cccc(NC(=O)c5c(F)cccc5F)c4)nn4ncccc34)n2)c1 [GSK326180] | 35
26 | COc1cccc(C(=O)Nc2cccc(Oc3ccc4nc(NC(=O)C5CC5)cn4n3)c2)c1 | 0
27 | CN(C)Cc1ccc(-c2ccc3c(Nc4ccc(Oc5ccccn5)cc4)ccnc3c2)o1 [GW567148] | 14
28 | Clc1ccc(-c2nn3ncccc3c2-c2ccnc(Nc3ccc4c(c3)OCCO4)n2)cc1 [GW829116] | 0
29 | Cl.c1ccc(-c2ccc3c(Nc4ccc5[nH]ccc5c4)ccnc3c2)nc1 [GW440138] | 13
30 | Fc1ccc(-c2ncn(C3CCNCC3)c2-c2ccnc(Oc3ccc(-c4ccccc4)cc3)n2)cc1 [SB-245391] | 0
31 | O=C(Nc1cccc(Oc2ccc3nc(NC(=O)C4CC4)cn3n2)c1)c1ccccc1C(F)(F)F | 0
32 | COc1cccc(C2=C(Nc3ccc(Cl)c(C(=O)O)c3)C(=O)NC2=O)c1 [SB-390769] | 8
